Shown are actives, neighbours in structure and some others; about 5.2% of the full set was active somewhere.
Tau fibril ThT: blocks human tau fibril formation measured by thioflavin T; P10636; recombinant tau K18 P301L, heparin-induced fibrillization, ThT fluorescence; Potency, µM (series often up to 57.4 µM), without a hit: at the top dose activity, negative = inhibition, hits mostly inhibitors; actives 2.1% (n = 270,000); AID 1460; note: potency is the fitted concentration of half-maximal effect; nearly all actives have a fitted effect of over 55% in size
Target sequence (P10636 561-689 P618L limits assumed): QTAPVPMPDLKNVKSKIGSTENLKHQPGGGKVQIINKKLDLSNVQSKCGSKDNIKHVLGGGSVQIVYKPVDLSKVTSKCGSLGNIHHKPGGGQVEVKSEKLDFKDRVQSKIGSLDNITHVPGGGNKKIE
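In this qHTS, human K18 P301L tau is incubated with compound and heparin for 6 hr at 37 C, and Thioflavin T fluorescence then reports fibril load.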
Coupling enz: counter-screen for Giardia aldolase inhibitors: coupling enzyme system | activity change, negative = inhibition, % at 58.2 µM, hits read low | coupling enzyme system counterscreen, AmpLite Red fluorescence | AID 2472 | actives 0.67% (n = 290,000); in the data active = activity change below about -30%
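Counterscreen of the coupled detection system alone, without aldolase: glyceraldehyde-3-phosphate coupling enzymes plus AmpLite Red readout. Compounds at 57.5 uM final, 10 min RT preincubation, 20 min RT reaction, fluorescence 525/598 nm.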
Sfp inh: Sfp phosphopantetheinyl transferase inhibition | Biochemical Sfp PPTase activity, qHTS | Potency, µM, for the others: largest response in the series, negative = inhibition, usual class: inhibitors | actives 3.5% (n = 310,000) | AID 1490;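 note: the enzyme is Sfp with the accession as filed and its product quenches rhodamine fluorescence; potency is the fitted concentration of half-maximal effect; 0% = enzyme reaction without inhibitor and -100% = no enzyme wells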
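Step 1, compound plus 15 nM Sfp-PPTase, 15 min, room temperature. Step 2, add rhodamine-CoA (5 uM) and BHQ-2-YbbR (12.5 uM). Step 3, read 525/598 nm fluorescence at 0 and 30 min.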
Tau fibril FP: blocks human tau fibril formation measured by polarization; P10636; K18 P301L tau heparin fibrillization, Alexa594 FP, 6 h; Potency, µM (highest dose often 57.7 µM), inactives show at the top dose activity, negative = inhibition, hits mostly inhibitors; actives 0.39% (n = 280,000); AID 1468; note: potency is the fitted concentration of half-maximal effect; nearly all actives have a fitted effect of over 55% in size
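Read-out: fluorescence polarization of Alexa 594-labeled tau (0.24 uM), 555 nm excitation, 632 nm emission. Mixtures held 15 uM unlabeled K18 P301L, compound and 20 uM heparin, pH 7 acetate buffer, incubated 6 hr at 37 C.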
Tau fluor cs: counter-screen for tau fibril formation inhibitors; actives 0.93% (n = 280,000); tau K18 P301L Alexa594 fluorescence, heparin fibrillization; AID 1463; Potency, µM (series often up to 57.7 µM), for the others: at the highest dose activity change, negative = decrease; note: potency is the fitted concentration of half-maximal effect; nearly all actives have a fitted effect of over 55% in size
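Human tau K18 P301L (15 uM unlabeled, 0.24 uM Alexa 594-labeled) in 100 mM sodium acetate pH 7 with 20 uM heparin, 6 hr at 37 C. ThT 30 uM added, 1 hr ambient; Alexa 594 FP and total fluorescence read at 555/632 nm.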
The depositor's hits bear a star; [ ] = remark or other dose. Unless noted, calls come from the whole dose curve; as a rule, active = well fitted curve in the direction sought with a large enough effect; inconclusive = small, poorly fitted or top-dose-only effect, or another doubt; inactive = no such curve, though single readings can be large; an effect the other way counts as inactive or inconclusive. Unless noted, % is set by controls: 0 for no effect and ±100 for the full control effect.

Screening COc1ccc(CNC(=O)CN2C(=O)CSc3ccc(S(=O)(=O)N4CCCC4)cc32)cc1 returned Tau fibril ThT 0%, Tau fibril FP -4% and Tau fluor cs -13%.
For CC(=O)C1=C(C)OC(N)=C(C#N)C1c1cccnc1 (stereo not drawn) the results were Tau fibril ThT inconclusive, Coupling enz -33*, Sfp inh 18%, Tau fibril FP -17% and Tau fluor cs -8%.
`Cc1ccc(-c2nc(Nc3ccc(N4CCOCC4)cc3)c3ccccc3n2)cc1` gave Tau fibril ThT 16µM*, Coupling enz -4, Sfp inh -1%, Tau fibril FP inconclusive and Tau fluor cs 4µM*[quencher].
Screening O=C(c1ccccc1)c1c2c(cc3sc4ccccc4[n+]13)-c1cccc3cccc-2c13 returned Tau fibril ThT 6.3µM*, Coupling enz 0, Sfp inh inconclusive, Tau fibril FP inconclusive and Tau fluor cs inconclusive.
For CC(C)CN1CC[C@@]2(CCCN(C(=O)c3csnn3)C2)C1 the results were Coupling enz 2 and Sfp inh -25%.
For CCOc1ccccc1CNS(=O)(=O)c1ccc(-c2coc(C)n2)cc1 the results were Tau fibril ThT 7%, Tau fibril FP 8% and Tau fluor cs -9%.
`Nc1ccc(S(=O)(=O)Nc2nc3ccccc3o2)cc1` gave Coupling enz 7 and Sfp inh 50µM*.
Screening Cc1ccc(OCCCOc2cccc3cccnc23)cc1C returned Tau fibril ThT inconclusive, Coupling enz -1, Sfp inh 89µM*, Tau fibril FP 15% and Tau fluor cs -2%.
For COc1ccc(/C=C(/C(=O)c2cccs2)N2C=CC=CC2=C(C#N)C#N)cc1 the results were Tau fibril ThT 28µM*, Coupling enz 2, Sfp inh 3.5µM*, Tau fibril FP inconclusive and Tau fluor cs -29%.
Screening CCOC(=O)c1c(C)[nH]c(C(=O)OCc2ccccc2)c1C returned Sfp inh 22%.
O=C(NCCc1ccc(O)c(O)c1)C1COc2ccccc2O1 (stereo not drawn) was read as Coupling enz -8 and Sfp inh 50µM*.
For NC(=O)CC(NC(=O)c1ccc(Br)cc1)c1ccc(NCc2ccc(F)cc2)c([N+](=O)[O-])c1 (stereo not drawn) the results were Tau fibril ThT inconclusive, Coupling enz 5, Sfp inh -6%, Tau fibril FP -1% and Tau fluor cs inconclusive.
For CCc1nn(C(C)C(=O)NC(C)CCc2ccco2)c(=O)c2cc3occc3n12 (stereo not drawn) the results were Tau fibril ThT -13%, Coupling enz 4, Sfp inh 79µM*, Tau fibril FP -7% and Tau fluor cs -3%.
Screening O=C1c2ccccc2C(=O)c2c(NCCCN(CCO)CCO)cccc21 returned Tau fibril ThT 14µM*, Coupling enz 0, Sfp inh -21%, Tau fibril FP 1% and Tau fluor cs inconclusive.
For Cc1ccc(/C=C/C(=O)NCc2ccc(S(N)(=O)=O)cc2)o1 the results were Tau fibril ThT 25µM*, Coupling enz -6, Sfp inh 3.5µM*, Tau fibril FP inconclusive and Tau fluor cs -16%.
`OC1OC[C@H](O)[C@@H](O)[C@@H]1O` (stereo partly drawn) gave Coupling enz 0 and Sfp inh 1%.
Screening O=C(CSc1nnc(SCc2ccccc2)s1)N/N=C/c1c[nH]c2ccccc12 returned Tau fibril ThT -5%, Coupling enz -7, Sfp inh inconclusive, Tau fibril FP -4% and Tau fluor cs inconclusive.
Screening CSc1cccc(NC(=O)c2ccc3c(c2)c(C)c(C)n3Cc2ccc(F)cc2)c1 returned Tau fibril ThT -5%, Tau fibril FP -11% and Tau fluor cs -26%.
For CSc1nsc(SC)c1C(=O)NCCNS(=O)(=O)c1ccc(C)cc1 the results were Tau fibril ThT -18%, Coupling enz 0, Sfp inh 50µM*, Tau fibril FP -2% and Tau fluor cs -12%.
For NNc1nccc(Nc2ccccc2C(=O)O)n1 the results were Tau fibril ThT inconclusive, Coupling enz -4, Sfp inh 50µM*, Tau fibril FP 1% and Tau fluor cs -11%.
Screening COc1cc(NC(=O)COc2ccccc2[N+](=O)[O-])ccc1NC(=O)c1cccs1 returned Tau fibril ThT -4%, Coupling enz 1, Sfp inh 16µM*, Tau fibril FP -4% and Tau fluor cs -7%.
Screening CC(=O)Nc1ccc(S(=O)(=O)N(Cc2ccccc2)Cc2ccccc2)cc1 returned Tau fibril ThT 0%, Tau fibril FP inconclusive and Tau fluor cs inconclusive.
Screening Cc1ccc(-n2ncc(Br)c(Br)c2=O)cc1 returned Tau fibril ThT 16µM*, Coupling enz -1, Sfp inh 4%, Tau fibril FP inconclusive and Tau fluor cs -19%.
For CSCC[C@H](NC(=O)[C@H](CC(C)C)NC(=O)[C@H](CO)NC(=O)[C@H](CCC(=O)O)NC(=O)[C@H](CC(C)C)NC(=O)[C@H](Cc1ccc(O)cc1)NC(=O)[C@H](CCCCN)NC(=O)[C@H](CCCCN)NC(=O)[C@H](C)NC(=O)[C@H](CO)NC(=O)[C@H](CC(C)C)NC(=O)[C@H](CCC(N)=O)NC(=O)CNC(=O)[C@H](CC(C)C)NC(=O)[C@H](CC(C)C)NC(=O)[C@H](CCCCN)NC(=O)[C@H](CO)NC(=O)[C@H](Cc1ccccc1)NC(=O)[C@H](CC(=O)O)NC(=O)[C@H](CO)NC(=O)[C@@H](NC(=O)[C@H](Cc1ccccc1)NC(=O)[C@@H](NC(=O)CNC(=O)[C@H](CC(=O)O)NC(=O)[C@H](C)NC(=O)[C@@H](N)Cc1cnc[nH]1)C(C)C)[C@@H](C)O)C(N)=O the results were Coupling enz 1 and Sfp inh 0%.
CCCCc1nc2c(c3c1C[C@H](C)OC3)CN(C(=O)NCc1ccco1)CC2 was read as Tau fibril ThT -12%[11.5 µM], Coupling enz -1, Sfp inh 3%, Tau fibril FP 0%[11.6 µM] and Tau fluor cs -15%[11.6 µM].
Cc1cccc(N(CC(=O)NCCSCc2cccc(Cl)c2)S(=O)(=O)c2ccccc2)c1C was read as Tau fibril ThT -9%, Tau fibril FP -2% and Tau fluor cs -22%.
Screening Cc1ccc(/C=N/NC(=O)c2cc(-c3ccncc3)nc3ccccc23)o1 returned Coupling enz 0 and Sfp inh -24%.
For CCCC(C)c1nnc(NC(=O)C(=O)OCC)s1 (stereo not drawn) the results were Tau fibril ThT inconclusive, Coupling enz -4, Sfp inh 20µM*, Tau fibril FP -2% and Tau fluor cs -3%.
`Oc1ccc(-c2csc(-c3cccnc3)n2)c(O)c1` gave Tau fibril ThT inconclusive, Coupling enz -1, Sfp inh 1%, Tau fibril FP 9% and Tau fluor cs -16%.
For COc1cccc2c1OC(=O)CC2c1ccc(C)cc1 (stereo not drawn) the results were Tau fibril ThT -8%[81.4 µM], Coupling enz 10, Sfp inh -10%, Tau fibril FP 1%[81.3 µM] and Tau fluor cs -16%[81.3 µM].
`C/C=C/C(=O)[C@@H](C)[C@@H](/C=C/C[Si](C)(C)C)C(C)C` gave Coupling enz 5 and Sfp inh 0%.
`CCOC(=O)C1=C(C)NC2=C(C(=O)c3ccccc32)C1c1ccc(O)cc1` (stereo not drawn) gave Tau fibril ThT 10µM*, Coupling enz 5, Sfp inh -3%, Tau fibril FP 11% and Tau fluor cs inconclusive.
For COc1ccc(NC(=O)Cn2c(=O)c3cccn3c3ccccc32)cc1 the results were Tau fibril ThT -9%, Tau fibril FP 18µM* and Tau fluor cs inconclusive.

Assay outcomes: PubChem, National Center for Advancing Translational Sciences (NCATS)
